The results in this text go back to PubChem BioAssay (NCATS).

Test [1] can be described thus: OV-KATE Cancer Cell Toxicity qHTS against the NCATS CANVASS Library (AID 1347345). Put shortly: (§1)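 Following a 4 h pre-incubation of 1000 seeded cells, compounds were pinned in an 11-pnt dilution series and left for 72 h; viability then came from CellTiter-Glo.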
Test [2] can be described thus: HPAF-II Cancer Cell Toxicity qHTS against the NCATS CANVASS Library (AID 1347346). Also: series mostly up to about 38 µM; nearly all actives have a fitted effect of over 55% in size. The essentials:
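HPAF-II cells were seeded at 1000 cells/well, allowed to settle for 4 h at 37 degrees C, then exposed to compounds in an 11-point series for 72 h. Viability was read by CellTiter-Glo luminescence.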

Test [3] can be described thus: SW1088 Cancer Cell Toxicity qHTS against the NCATS CANVASS Library (AID 1347350). Also: nearly all actives have a fitted effect of over 75% in size. The essentials:
as §1

The nature of test [4]: U-118MG Cancer Cell Toxicity qHTS against the NCATS CANVASS Library (AID 1347351). Also: series mostly up to about 38 µM. Put shortly:
as §1

The nature of test [5]: COV-362 Cancer Cell Toxicity qHTS against the NCATS CANVASS Library (AID 1347352). Also: series mostly up to about 38 µM. Put shortly: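 Cells were seeded at 1000 per well and allowed to settle 4 hours at 37 degrees C before pin transfer of compounds as an 11-point series. Viability was read by CellTiter-Glo luminescence after 72 hours' exposure.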
Test [6] in a line: A2780 Cisplatin Sensitive Ovarian Cancer Cell Toxicity qHTS against the NCATS CANVASS Library (AID 1347353). Also: nearly all actives have a fitted effect of over 60% in size. The essentials:
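A2780 cisplatin-sensitive cells (750 per well) were seeded, left 4 h at 37 °C, then pin-dosed in an 11-point series. After 72 h at 37 °C/5% CO2, viability was measured as ATPLite luminescence.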

Test [7] can be described thus: KB-8-5-11 Cancer Cell Toxicity qHTS against the NCATS CANVASS Library (AID 1347364). Also: nearly all actives have a fitted effect of over 75% in size. The essentials: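 KB-8-5-11 cells (500/well) in DMEM + 10% FBS were exposed to compounds in an 11-point qHTS series for 72 hr at 37C, 5% CO2. Viability was read by CellTiter-Glo luminescence.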
A short description of test [8]: MCF7 Cancer Cell Toxicity qHTS against the NCATS CANVASS Library (AID 1347369). Also: series mostly up to about 46 µM. The essentials: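 Cytotoxicity was measured as CellTiterGlo luminescence (ATP) after 72 h at 37 °C. The cells were MCF7 at 500 per well, with an 11-point compound concentration series.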
A short description of test [9]: qHTS for ATAD5 Antagonist screened against the NCATS CANVASS Library (AID 1347370).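 Also: HEK293T cells carrying an ATAD5 luciferase reporter co-treated with 10 µM 5-fluorouridine; series mostly up to about 46 µM; nearly all actives have a fitted effect of over 65% in size.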 Put shortly:
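HEK293T cells with a stably integrated ATAD5-controlled luciferase reporter were exposed to compounds (11-pt) alongside 10 uM 5-fluorouridine as ATAD5 stabilizer for 16hr at 37C. Viability was read by CellTiter-Fluor fluorescence, then ATAD5 by luminescence.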

Test [10] deals with Nuclear receptor subfamily 1 group I member 3 (Homo sapiens) (UniProt Q14994). The test is described as follows: qHTS for Constitutive Androstane Receptor (CAR) Antagonist screened against the NCATS CANVASS Library (AID 1347372).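 Also: cells stimulated with 50 nM CITCO agonist so inhibition reflects antagonism; series mostly up to about 46 µM.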 Put shortly: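 HepG2 cells stably carrying hCAR and CYP2B6-2.2kb luciferase reporter, 2500 cells/well, compound with 50 nM CITCO agonist for 24hr at 37C. ONE-Glo luminescence measured CAR activity; CellTiter-Fluor read viability.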

Test [11] can be described thus: qHTS for Hypoxia signaling pathway (HIF-1) antagonists against the NCATS CANVASS Library (AID 1347374).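 Also: HRE-bla ME-180 cells stimulated with cobalt chloride to stabilize HIF-1alpha; series mostly up to about 38 µM; nearly all actives have a fitted effect of over 60% in size.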 The essentials: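 HRE-bla ME-180 cells (2,000/well, 0.5% dialyzed FBS) were pre-incubated 5 h, then given an 11-point compound series plus CoCl2 (60 uM solution as added) for 17 h at 37C. CCF4 β-lactamase read (ex 405, em 460/530 nm) after 2 h at RT.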
A short description of test [12]: qHTS for Inflammasome Signaling Inhibitors: IL-1-beta AlphaLISA screen against the NCATS CANVASS Library (AID 1347379).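 Also: human THP-1 cells primed with LPS then triggered with ATP; secreted IL-1B measured as AlphaLISA emission at 615 nm; lower signal means less IL-1B release which is the wanted effect.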 Put shortly:
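Human THP-1 cells were pretreated 1 hr at 37 °C with compounds (up to 57.5 uM final), then stimulated with LPS (250 ng/mL final) and ATP (1.25 mM final). Secreted IL-1B was read by AlphaLISA after 16 hr.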

Test [13] in a line: qHTS for Activators of p53 Stress Response Pathway screened against the NCATS CANVASS Library (AID 1347388). The essentials:
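p53RE-bla HCT-116 cells (4000/well) were pre-incubated for 5 h, then treated with compound (11 points) for 16 h at 37C. After 2 h with CCF4, the 460/530 nm ratio gave reporter activation; CellTiter-Glo measured viability.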

A short description of test [14]: qHTS assay for small molecule disruptors of mitochondrial membrane potential screened against the NCATS CANVASS Library (AID 1347389). Also: series mostly up to about 46 µM; nearly all actives have a fitted effect of over 60% in size. Put shortly: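 HepG2 cells (2,000/well) were plated overnight at 37C, exposed to compound for 1 hr at 37C/5% CO2, then loaded with Mito-MPS dye for 30 min. Depolarization was read as a drop in red (590 nm) to green (535 nm) fluorescence ratio.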

The nature of test [15]: Secretion counterscreen for inhibitors of the SERCaMP assay screened against the NCATS CANVASS Library (AID 1347390).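 Also: light from luciferase secreted into medium read as a measure of general secretion; series mostly up to about 77 µM.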 Put shortly:
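Counterscreen for secretory-pathway interference: after 4 h attachment, SH-SY5Y-GLuc cells were exposed 20 hours to compounds (final 0.001 - 77 uM), then coelenterazine added and GLuc luminescence recorded; Brefeldin A served as control.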

Test [16] is described as follows: qHTS for activators of Nrf2/ARE signaling pathway screened against the NCATS CANVASS Library (AID 1347391). Also: nearly all actives have a fitted effect of over 60% in size. Put shortly: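 ARE-bla HepG2 beta-lactamase reporter cells, 2000 cells/well, were preincubated 5 h, then exposed to compounds (11-point series) for 16 h at 37C. CCF4 fluorescence (ex 405, em 460/530 nm) after 2 h at room temperature.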
Test [17] is described as follows: Vero-766 cells viability qHTS against the NCATS CANVASS Library: Counterscreen for Zika virus inhibition assay (AID 1347394). Put shortly:
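CellTiter Glo luminescence measured cytotoxicity after 72 h at 37C in uninfected Vero 766 cells, plated at 1000 cells/well. Compounds were applied in an 11-point series. Wells without cells defined 100% inhibition.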

Test [18] can be described thus: Viability qHTS for inhibitors of the SERCaMP assay screened against the NCATS CANVASS Library (AID 1347400). Also: series mostly up to about 92 µM; nearly all actives have a fitted effect of over 70% in size. The essentials: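 SH-SY5Y-GLuc SERCaMP MJH297-derived cells (1000 cells/well) were pre-incubated 4 h at 37C, then exposed to compounds for 48 h. Viability was read as CellTiter-Glo luminescence; bortezomib served as positive control.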
Test [19] in a line: qHTS to identify inhibitors of the type 1 interferon - major histocompatibility complex class I in skeletal muscle: primary screen against the NCATS Mechanism Interrogation Plate v5.0 (MIPE) Libary (AID 1347411). Also: nearly all actives have a fitted effect of over 65% in size. Also: potency is read from the fitted curve at half-maximal effect. Put shortly:
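Immortalized human C25cl48 myoblasts with HiBit knocked into endogenous HLA-B*08:01 were stimulated with 4.0 ng/ml IFN-beta and exposed to compounds (11-point 1:3 titration, top 46 uM final) for 24 hrs at 37 C; HiBiT lytic luminescence measured.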

In test [20] the target is Phospholipid hydroperoxide glutathione peroxidase GPX4 (Homo sapiens) (UniProt P36969). As to the kind of experiment: Primary qHTS Assay for Inhibitors of Recombinant Selenoprotein Glutathione Peroxidase 4 (GPX4) (AID 1845192). Also: nearly all actives have a fitted effect of over 65% in size. The essentials:
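GR-coupled assay: recombinant GPX4 preincubated 30 min with compound at room temperature; final 200 nM GPX4, 1 mM GSH, 0.5 mM cumene hydroperoxide, 0.5 mM NADPH, 100 nM GR, 0.01% BSA, pH 7.5 Tris. NADPH fluorescence (340/450 nm) read at 0 and 15 min.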

Records with an inconclusive call do not appear. The source made the active and inactive calls. Calls follow the shape of the dose curve; as a rule, active = well fitted curve in the direction sought with a large enough effect; inconclusive = small, poorly fitted or top-dose-only effect, or another doubt; inactive = no such curve, though single readings can be large; an effect the other way counts as inactive or inconclusive.

Phospholipid hydroperoxide glutathione peroxidase GPX4 (Homo sapiens), sequence (P36969 whole entry, looked up): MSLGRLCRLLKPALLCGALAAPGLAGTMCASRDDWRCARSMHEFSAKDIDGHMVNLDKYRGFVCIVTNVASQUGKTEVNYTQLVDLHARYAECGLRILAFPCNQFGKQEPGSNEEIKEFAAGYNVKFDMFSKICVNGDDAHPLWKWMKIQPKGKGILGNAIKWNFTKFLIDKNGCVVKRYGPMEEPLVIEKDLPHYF
Nuclear receptor subfamily 1 group I member 3 (Homo sapiens), sequence (Q14994 whole entry, looked up): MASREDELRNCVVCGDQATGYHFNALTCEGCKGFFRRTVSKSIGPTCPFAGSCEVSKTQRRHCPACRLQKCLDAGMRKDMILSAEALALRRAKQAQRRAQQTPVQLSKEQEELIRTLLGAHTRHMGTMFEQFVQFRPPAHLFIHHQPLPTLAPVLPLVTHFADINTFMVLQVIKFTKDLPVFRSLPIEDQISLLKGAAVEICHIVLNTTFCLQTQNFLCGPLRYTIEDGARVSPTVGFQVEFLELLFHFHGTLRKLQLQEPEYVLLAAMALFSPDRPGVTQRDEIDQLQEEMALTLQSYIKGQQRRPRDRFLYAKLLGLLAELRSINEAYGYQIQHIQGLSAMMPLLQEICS

`CO[C@@H](/C=C/CC/C=C/C(=O)O)[C@@H](O)[C@H](C)/C=C(\C)[C@H](O)[C@H](C)C(=O)CCCC1CC(=O)NC(=O)C1`: the Potency result in test [1], in test [2], in test [3], in [4], in test [5] and in test [6] was “inactive” throughout. The Potency result in [7], in test [8], in [9], in [10], in test [11] and in test [12] was “inactive” each time. Moreover, the Potency entry in test [13], in test [14], in [15], in [16], in test [17] and in test [18] was “inactive” in each case.
On to `CO/C1=C/C(C)=C\[C@@H](C)[C@@H](O)[C@@H](C)C/C(C)=C\C=C/[C@H](OC)[C@@H]([C@@H](C)[C@@H](O)[C@H](C)[C@@]2(O)C[C@@H](O)[C@H](C)[C@@H](C(C)C)O2)OC1=O`, for which the Potency result in test [19] and in [20] was “inactive” each time.
For the compound `CC(C)(NC(=O)O[C@@H]1CN2CCC1CC2)c1csc(-c2ccc(F)cc2)n1`, the Potency entry in test [19] and in test [20] was “inactive” throughout.
Consider `N#CC(O[C@@H]1O[C@H](CO[C@@H]2O[C@H](CO)[C@@H](O)[C@H](O)[C@H]2O)[C@@H](O)[C@H](O)[C@H]1O)c1ccccc1` (stereo partly drawn), for which the Potency result in test [19] and in test [20] was “inactive” each time.
`COc1cc(C)[nH]c(=O)c1CNC(=O)c1c(C)n([C@H](C)C2CCN(CC(F)(F)F)CC2)c2ccccc12`: the Potency result in test [19] and in [20] was “inactive” throughout.
Turning to `Cn1c(COP(=O)(NCCBr)NCCBr)cnc1[N+](=O)[O-]`, the Potency result in test [19] and in [20] was “inactive” throughout.
Regarding `CCCCCCC(C)(C)c1cc(O)c2c(c1)OC(C)(C)C1CC=C(CO)C[C@H]21` (stereo partly drawn), in test [19], the Potency was 13.1 µM (active). Besides, in [20], the Potency entry is “inactive”.
As for `CC1(C)CC[C@]2(NC(=O)C(C)(F)F)CC[C@]3(C)[C@H](C(=O)C=C4[C@@]5(C)C=C(C#N)C(=O)C(C)(C)[C@@H]5CC[C@]43C)[C@@H]2C1`, in test [19], the Potency is 1.31 µM (active). Further, the Potency result in [20] was “inactive”.
The matching figures for `CC(=O)OC[C@H]1O[C@@H]([S-])[C@H](OC(C)=O)[C@@H](OC(C)=O)[C@@H]1OC(C)=O.CC[PH+](CC)CC.[Au]`: 1.17 µM (active) and “inactive”.
With `CC(=O)O[C@@]12CO[C@@H]1C[C@H](O)[C@@]1(C)C(=O)[C@H](O)C3=C(C)[C@@H](O)C[C@@](O)([C@@H](OC(=O)c4ccccc4)[C@H]21)C3(C)C`, the Potency result in test [19] and in [20] was “inactive” in each case.
As for `Cc1[nH]ncc1-c1cc2nc([C@@H]3CC4CCN3CC4)[nH]c(=O)c2s1`, in test [19], the Potency is 7.39 µM (active). For the same compound, the Potency result in test [20] was “inactive”.
